Results reported in PubChem BioAssay.
The other results are listed elsewhere or left out. The source made the active and inactive calls. Cut-off read from the data, not from the text of the source, unless noted: active = inhibition above about 30%; inactive = the rest.

Assays:
[1] = target: Nuclear receptor coactivator 3 (Homo sapiens) (UniProt Q9Y6Q9); assay: SRC3 coactivator transcriptional activity inhibitors, confirmation, cell-based, luminescence, quadruplicate (AID 588792;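 active = mean inhibition over 43.08%, the solvent-only control mean plus 3 SD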;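 note: 0% = DMSO treated cells and 100% = gossypol at 36 µM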); conditions: HEK293 GAL4-SRC3 luciferase reporter, at 3.6 µM, active compounds read high
[2] = tested on: transactivating tegument protein VP16 (Human herpesvirus 1), Gal4-VP16 luciferase reporter; assay: VP16 transactivation inhibitors, counter-screen for SRC3 inhibitor project, cell-based, luminescence, high throughput (AID 588794); conditions: mammalian cells, VP16-driven luciferase reporter luminescence; at 3.6 µM; active compounds read high
[3] = target: Nuclear receptor coactivator 1 (Homo sapiens) (UniProt Q15788); assay: SRC1 coactivator transcriptional activity inhibitors, confirmation, cell-based, luminescence, quadruplicate (AID 588820;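 active = mean inhibition above 46.68%, the untreated control wells mean plus 3 SD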;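 note: 0% = DMSO wells and 100% = gossypol 36 µM treated wells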); conditions: HEK293 GAL4-SRC1 luciferase reporter, at 3.6 µM, active compounds read high
[4] = VP16 transactivation inhibitors, counter-screen for SRC1 inhibitor project, cell-based, luminescence, high throughput (AID 588824; in the data active = inhibition above about 25%); conditions: cell-based VP16 transactivation luciferase luminescence; at 3.6 µM; active compounds read high
[5] = StAR promoter reporter inhibitors, counter-screen for LRH-1 inverse agonist project, cell-based, luminescence, high throughput (AID 651611; in the data active = inhibition above about 28%); conditions: StAR promoter luciferase reporter counterscreen, at 3.6 µM, active compounds read high
[6] = target: Nuclear receptor subfamily 5 group A member 2 (Homo sapiens) (UniProt O00482); assay: LRH-1 (NR5A2) inverse agonists, retest, confirmation, cell-based, luminescence (AID 651613; in the data active = inhibition above about 42%;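 note: HEK293T cells co-transfected with LRH-1 and StAR promoter luciferase reporter; 0% = vehicle wells and 100% = parental cells lacking receptor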); conditions: cell-based LRH-1 luciferase reporter, inverse agonism; at 3.6 µM; active compounds read high
[7] = target: Steroidogenic factor 1 (Homo sapiens) (UniProt Q13285); assay: SF1 (NR5A1) inverse agonists, counter-screen for LRH-1 inverse agonist project, cell-based, luminescence, high throughput (AID 651614; in the data active = inhibition above about 44%;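 note: cells cotransfected with StAR promoter reporter and SF1 expression vector; 0% = vehicle on cells with receptor and 100% = vehicle on cells lacking receptor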); conditions: cell-based SF1 luciferase reporter, at 3.6 µM, active compounds read high
[8] = VP16 transactivation reporter inhibitors, counter-screen for LRH-1 inverse agonist project, cell-based, luminescence, high throughput (AID 651615; in the data active = inhibition above about 33%); conditions: Gal4-VP16 luciferase reporter cells, at 3.6 µM, active compounds read high
[9] = target: Photoreceptor-specific nuclear receptor (Homo sapiens) (UniProt Q9Y5X4); assay: NR2E3 agonist confirmation in cells, cell-based, luminescence, CHO-S two-hybrid (AID 624378;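 active = average inhibition above a cutoff equal to the mean inhibition of all tested compounds plus one SD, cut at about 70% in these data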;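 note: 0% = DMSO in NR2E3 cells and 100% = DMSO in cells lacking NR2E3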); conditions: CHO-S mammalian two-hybrid NR2E3-NCOR, luciferase luminescence; at 3.98 µM; active compounds read high
[10] = GAL4-VP16 reporter modulators, confirmation, counter-screen for NR2E3 agonist project, cell-based, luminescence, CHO-S, high throughput (AID 624379;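 active = mean inhibition above a cutoff equal to the average over all tested compounds plus one standard deviation, cut at about 70% in these data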;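 note: 0% = DMSO with VP16-transfected cells and 100% = DMSO with cells lacking VP16; higher means less reporter light so more repression of VP16 activity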); conditions: CHO-S GAL4-VP16 luciferase reporter, at 3.98 µM, active compounds read high

Measured: inhibition

Sequence of Nuclear receptor coactivator 3 (Homo sapiens) (Q9Y6Q9 whole entry, looked up, the tested form may be a part): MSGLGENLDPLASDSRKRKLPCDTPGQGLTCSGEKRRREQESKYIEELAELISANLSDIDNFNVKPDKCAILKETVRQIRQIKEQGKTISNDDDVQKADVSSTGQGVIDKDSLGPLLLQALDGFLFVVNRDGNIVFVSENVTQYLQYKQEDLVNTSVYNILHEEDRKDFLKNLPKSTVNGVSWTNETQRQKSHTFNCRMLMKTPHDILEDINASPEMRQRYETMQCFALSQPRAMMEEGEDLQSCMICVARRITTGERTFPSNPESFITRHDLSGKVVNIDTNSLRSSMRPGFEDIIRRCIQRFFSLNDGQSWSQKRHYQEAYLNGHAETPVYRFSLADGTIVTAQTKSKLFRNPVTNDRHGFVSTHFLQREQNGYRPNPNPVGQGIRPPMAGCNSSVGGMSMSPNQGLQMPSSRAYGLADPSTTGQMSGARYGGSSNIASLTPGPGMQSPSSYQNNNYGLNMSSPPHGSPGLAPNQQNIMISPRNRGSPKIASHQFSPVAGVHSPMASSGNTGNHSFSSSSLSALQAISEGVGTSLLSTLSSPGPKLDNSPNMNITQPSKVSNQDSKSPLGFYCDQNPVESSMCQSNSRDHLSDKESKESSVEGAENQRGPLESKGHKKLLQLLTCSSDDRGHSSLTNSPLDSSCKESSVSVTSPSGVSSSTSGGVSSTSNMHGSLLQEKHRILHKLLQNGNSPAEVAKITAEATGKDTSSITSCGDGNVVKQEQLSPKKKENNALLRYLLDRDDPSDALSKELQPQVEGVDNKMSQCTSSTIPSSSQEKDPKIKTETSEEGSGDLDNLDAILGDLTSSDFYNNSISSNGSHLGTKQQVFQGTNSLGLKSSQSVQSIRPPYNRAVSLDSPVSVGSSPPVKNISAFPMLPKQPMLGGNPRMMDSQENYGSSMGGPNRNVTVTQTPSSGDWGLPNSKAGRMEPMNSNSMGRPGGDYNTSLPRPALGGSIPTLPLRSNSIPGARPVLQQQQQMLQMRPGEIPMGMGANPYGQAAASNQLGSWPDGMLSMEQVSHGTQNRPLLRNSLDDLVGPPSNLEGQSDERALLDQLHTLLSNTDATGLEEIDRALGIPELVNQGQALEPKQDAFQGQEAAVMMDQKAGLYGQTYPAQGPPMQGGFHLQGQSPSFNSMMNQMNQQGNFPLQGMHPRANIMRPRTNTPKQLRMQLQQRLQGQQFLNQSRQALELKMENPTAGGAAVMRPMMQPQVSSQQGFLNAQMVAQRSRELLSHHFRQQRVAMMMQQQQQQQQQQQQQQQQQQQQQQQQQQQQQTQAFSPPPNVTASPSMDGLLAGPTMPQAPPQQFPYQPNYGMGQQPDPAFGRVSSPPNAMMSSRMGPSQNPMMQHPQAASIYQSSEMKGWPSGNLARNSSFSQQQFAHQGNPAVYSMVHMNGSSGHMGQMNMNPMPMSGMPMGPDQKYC
Sequence of Nuclear receptor subfamily 5 group A member 2 (Homo sapiens) (O00482 whole entry, looked up): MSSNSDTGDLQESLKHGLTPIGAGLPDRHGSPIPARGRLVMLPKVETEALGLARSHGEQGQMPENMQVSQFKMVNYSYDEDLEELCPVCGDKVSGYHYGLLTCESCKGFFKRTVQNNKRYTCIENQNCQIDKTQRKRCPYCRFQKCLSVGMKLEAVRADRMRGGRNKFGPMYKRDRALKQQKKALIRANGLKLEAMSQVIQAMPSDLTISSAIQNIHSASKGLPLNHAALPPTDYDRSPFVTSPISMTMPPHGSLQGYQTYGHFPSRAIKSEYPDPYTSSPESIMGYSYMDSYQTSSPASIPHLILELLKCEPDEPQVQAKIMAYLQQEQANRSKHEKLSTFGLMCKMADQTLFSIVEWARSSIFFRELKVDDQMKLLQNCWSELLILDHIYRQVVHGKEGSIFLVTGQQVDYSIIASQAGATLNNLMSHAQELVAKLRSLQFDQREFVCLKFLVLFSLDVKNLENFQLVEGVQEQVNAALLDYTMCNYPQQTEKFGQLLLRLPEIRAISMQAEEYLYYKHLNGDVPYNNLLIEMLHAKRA
Sequence of Nuclear receptor coactivator 1 (Homo sapiens) (Q15788 whole entry, looked up, the tested form may be a part): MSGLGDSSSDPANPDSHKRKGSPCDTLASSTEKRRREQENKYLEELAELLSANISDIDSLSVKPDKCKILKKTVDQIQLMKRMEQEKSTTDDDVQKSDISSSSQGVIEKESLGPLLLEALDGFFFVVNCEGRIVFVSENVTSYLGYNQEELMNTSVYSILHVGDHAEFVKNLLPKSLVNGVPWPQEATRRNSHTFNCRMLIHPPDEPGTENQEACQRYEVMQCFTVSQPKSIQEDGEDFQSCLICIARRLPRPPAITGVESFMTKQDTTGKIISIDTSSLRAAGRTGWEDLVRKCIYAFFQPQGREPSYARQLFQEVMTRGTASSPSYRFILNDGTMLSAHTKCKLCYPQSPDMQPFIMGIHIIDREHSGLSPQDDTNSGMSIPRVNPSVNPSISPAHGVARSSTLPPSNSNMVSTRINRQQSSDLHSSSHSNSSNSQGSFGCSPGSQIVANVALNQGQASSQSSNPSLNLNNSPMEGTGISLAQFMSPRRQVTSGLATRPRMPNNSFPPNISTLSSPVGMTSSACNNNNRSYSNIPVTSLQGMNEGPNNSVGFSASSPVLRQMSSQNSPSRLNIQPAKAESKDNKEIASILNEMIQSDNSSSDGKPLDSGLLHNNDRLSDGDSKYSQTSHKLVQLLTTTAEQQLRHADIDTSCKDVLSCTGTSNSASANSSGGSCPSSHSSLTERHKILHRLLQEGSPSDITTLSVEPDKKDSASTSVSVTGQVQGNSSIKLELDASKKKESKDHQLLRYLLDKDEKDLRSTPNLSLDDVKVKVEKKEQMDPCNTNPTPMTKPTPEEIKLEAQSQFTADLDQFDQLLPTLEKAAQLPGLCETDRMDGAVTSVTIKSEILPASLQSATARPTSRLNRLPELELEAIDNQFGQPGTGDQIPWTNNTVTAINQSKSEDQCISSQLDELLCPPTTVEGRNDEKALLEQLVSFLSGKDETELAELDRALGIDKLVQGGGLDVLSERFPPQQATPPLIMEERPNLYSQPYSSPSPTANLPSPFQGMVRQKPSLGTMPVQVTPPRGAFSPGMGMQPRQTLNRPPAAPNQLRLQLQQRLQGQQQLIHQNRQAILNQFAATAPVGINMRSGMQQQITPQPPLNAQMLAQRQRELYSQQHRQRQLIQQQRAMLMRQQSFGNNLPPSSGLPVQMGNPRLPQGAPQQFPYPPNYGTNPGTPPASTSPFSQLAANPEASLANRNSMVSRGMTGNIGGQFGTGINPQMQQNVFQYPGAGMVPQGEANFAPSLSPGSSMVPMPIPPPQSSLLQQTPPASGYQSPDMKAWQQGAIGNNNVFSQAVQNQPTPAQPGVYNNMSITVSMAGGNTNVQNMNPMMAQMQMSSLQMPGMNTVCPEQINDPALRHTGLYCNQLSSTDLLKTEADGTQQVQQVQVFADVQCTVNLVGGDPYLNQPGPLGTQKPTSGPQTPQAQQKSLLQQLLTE
Sequence of Steroidogenic factor 1 (Homo sapiens) (Q13285 whole entry, looked up, the tested form may be a part): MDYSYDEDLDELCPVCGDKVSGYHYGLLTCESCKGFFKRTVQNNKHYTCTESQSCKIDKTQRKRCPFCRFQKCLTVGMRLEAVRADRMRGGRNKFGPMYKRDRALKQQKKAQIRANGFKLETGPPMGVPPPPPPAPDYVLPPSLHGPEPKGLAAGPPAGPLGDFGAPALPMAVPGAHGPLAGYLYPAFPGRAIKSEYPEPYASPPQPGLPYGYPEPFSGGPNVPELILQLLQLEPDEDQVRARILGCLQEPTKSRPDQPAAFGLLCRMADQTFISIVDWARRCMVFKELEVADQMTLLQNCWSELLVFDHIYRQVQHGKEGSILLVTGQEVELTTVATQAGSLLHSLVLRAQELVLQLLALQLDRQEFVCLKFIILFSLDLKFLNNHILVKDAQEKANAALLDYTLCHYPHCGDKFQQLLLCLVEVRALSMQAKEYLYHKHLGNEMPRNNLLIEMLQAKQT
Sequence of Photoreceptor-specific nuclear receptor (Homo sapiens) (Q9Y5X4 whole entry, looked up, the tested form may be a part): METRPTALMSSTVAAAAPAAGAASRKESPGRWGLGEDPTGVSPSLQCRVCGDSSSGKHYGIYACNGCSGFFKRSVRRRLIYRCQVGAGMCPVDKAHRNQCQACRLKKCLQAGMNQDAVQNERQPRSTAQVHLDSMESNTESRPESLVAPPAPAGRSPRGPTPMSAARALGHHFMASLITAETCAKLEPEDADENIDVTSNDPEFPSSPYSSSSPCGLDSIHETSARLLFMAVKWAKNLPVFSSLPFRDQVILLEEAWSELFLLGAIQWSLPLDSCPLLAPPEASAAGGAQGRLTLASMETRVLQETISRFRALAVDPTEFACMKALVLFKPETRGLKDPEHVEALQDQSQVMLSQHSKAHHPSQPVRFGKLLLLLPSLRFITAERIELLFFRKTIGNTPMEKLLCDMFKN

COc1ccc(-n2nnnc2C(CCc2ccccc2)N2CCC(n3c(=O)[nH]c4ccccc43)CC2)cc1 (stereo unspecified)
inactive: [1] 25.2% | [2] 8.54% | [3] 2.43% | [4] 9.95% | [6] 28.1% | [7] 30.3%
active: [5] 48.7% | [8] 33.6%

CN(C)c1ccc(C(=O)N/N=C/C23CC[C@@H](O)CC2(O)CC[C@@H]2[C@@H]3CCC3(C)C(C4=CC(=O)OC4)CCC23O)cc1 (stereo partly specified)
inactive: [1] 1.62% | [2] 23.4% | [3] -57.9% | [4] 7.1%

CC1=C(N2CC2)C(=O)C(CO)=C(N2CC2)C1=O
active: [1] 96.1% | [2] 91.2% | [3] 86.1% | [4] 93%

COC(=O)[C@]12OC[C@]34C([C@@H](O)[C@@H]1O)[C@]1(C)CC(=O)C(O)=C(C)[C@@H]1C[C@H]3OC(=O)[C@H](O)[C@@H]24 (stereo partly specified)
active: [1] 71.6% | [2] 64.2% | [4] 68.8%
inactive: [3] -32.4%

C[C@H]1O[C@@H](OC2CC[C@]3(C=O)[C@H]4CC[C@]5(C)[C@@H](C6=CC(=O)OC6)CC[C@]5(O)[C@@H]4CC[C@]3(O)C2)CC2OC(C)(C)OC21 (stereo partly specified)
active: [1] 94.5% | [2] 85.3% | [3] 65.8% | [4] 83.1% | [5] 97.6% | [6] 111% | [7] 99.5% | [8] 93.3%

Cc1[nH]nc2ccc(-c3cncc(OC[C@@H](N)Cc4c[nH]c5ccccc45)c3)cc12
active: [1] 98.5% | [2] 97.1% | [3] 93.5% | [4] 97.3%

COC1CC2C=C(C)C=CC=CC(=O)NC(c3ccccc3)CC=CCCC(O)CC(=O)C2=C1O (stereo unspecified)
inactive: [3] 29.9%
active: [1] 75.1% | [2] 84% | [4] 84.7% | [5] 81.7% | [6] 107% | [7] 95.6% | [8] 89.8%

O=c1[nH]c2ccccc2n1C1CCN(C(c2cc3ccccc3o2)c2nnnn2Cc2ccccc2)CC1 (stereo unspecified)
active: [1] 59.9%
inactive: [2] 9.7% | [3] -16% | [4] 11.7%

CC[C@@]1(O)C(=O)OCc2c1cc1n(c2=O)Cc2cc3c(NC(=O)CN)cccc3nc2-1
inactive: [2] 9.37% | [4] -2.11% | [8] 9.93%
active: [1] 61.8% | [3] 55.3% | [5] 42.7% | [6] 70% | [7] 59.3%

O=C(CSC1c2ccccc2-c2ccccc21)N/N=C/c1ccccc1O
inactive: [1] 17.4% | [2] 21.9% | [3] 13.8% | [4] 18%

O=c1[nH]c2ccccc2n1C1CCN(C(c2nnnn2-c2ccc3c(c2)OCCO3)C2CC2)CC1 (stereo unspecified)
inactive: [1] 25.1% | [2] 23.5% | [3] -8.7% | [4] 22%

CC[n+]1c(-c2ccccc2)c2cc(N)ccc2c2ccc(N)cc21
active: [2] 52.4% | [4] 41.4% | [5] 68.7% | [6] 92.5% | [7] 77.7% | [8] 84.8%
inactive: [1] -43.8% | [3] 40.9%

N=c1c2c(n(Cc3ccc(Cl)cc3Cl)c3c1CCC3)CCCC2
active: [1] 43.5% | [2] 62.9% | [4] 63.4%
inactive: [3] 41.2%

CC[n+]1c(/C=C/N(C)c2ccccc2)sc2ccc(Cl)cc21
active: [2] 46.1% | [4] 48.8% | [6] 83.7% | [7] 73.4% | [8] 75%
inactive: [1] 28.9% | [3] 30.4% | [5] 23.7%

CC(C)[C@H]1C(=O)O[C@H](C(C)C)C(=O)N(C)[C@@H](C(C)C)C(=O)O[C@H](C(C)C)C(=O)N(C)[C@@H](C(C)C)C(=O)O[C@H](C(C)C)C(=O)N1C
active: [1] 75% | [2] 86.1% | [3] 59.5% | [4] 84.9%

O=c1[nH]c2ccccc2n1C1CCN(C(c2ccccc2)c2nnnn2Cc2ccccc2)CC1 (stereo unspecified)
inactive: [2] 16.8% | [3] -21.5% | [4] 15.1% | [9] 30.7% | [10] 4.07%
active: [1] 64.1%

C[C@]12CC[C@H](O)C[C@H]1CC[C@@H]1[C@@H]2C[C@@H](O)[C@]2(C)[C@@H](C3=CC(=O)OC3)CC[C@]12O
inactive: [3] 13.8%
active: [1] 88.8% | [2] 65.8% | [4] 65.4% | [5] 94.8% | [6] 107% | [7] 96% | [8] 77.7%

CCC(C)(O)C(=O)OC1C(=O)OC2CC3C(C)=CC(O)C(O)C3(C)C3C4(O)OCC23C1C(C)C4O (stereo unspecified)
active: [2] 65.8% | [4] 72% | [5] 79.5% | [6] 103% | [7] 92.4% | [8] 87%
inactive: [1] 38.8% | [3] 36.7%
